TGFb inhibitor – TGF-b pathway inhibition. HepG2 CAGA-GFP TGF-b/SMAD3 reporter, GFP fluorescence, 18 h; TGF-beta stimulated, 500 pg/mL final. Potency, µM (series often up to 46.1 µM), for inactives: top-dose activity, negative = inhibition, usual class: inhibitors. 1.2% of 410,000 active. AID 588855; also: % is scaled to controls: 0 for no effect and ±100 for the full control effect; nearly all actives have a fitted effect of over 65% in size
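Inhibition was scored as loss of TGF-beta-induced (500 pg/mL final, 18 hours, 37 degrees C) GFP in HEPG2 cells carrying a CAGA-GFP reporter, in DMEM with 1% FBS. Well GFP was summed per cell; Activity was normalised to unstimulated and stimulated DMSO wells, then concentration-response fitting.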
HT1080-NT tox – kills 2HG-producing HT-1080-NT fibrosarcoma cells; Potency, µM (titrated, usually from 46.1 µM), without a hit: at the highest dose activity, negative = less viability, most hits filed as cytotoxic; HT-1080-NT fibrosarcoma viability, CellTiter-Glo ATP luminescence, 48 h; 1.6% of 360,000 active;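 also: NT is the 2HG producing partner of a matched IDH1 knockdown line; 0% = DMSO-treated cells and -100% = media-only wells without cells; nearly all actives have a fitted effect of over 55% in size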
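HT-1080-NT; 750 cells/well; 5% FBS RPMI; 48 h compound, 37 degrees C; CellTiter-Glo luminescence; curve fitting and curve-class assignment.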
HT1080 IDH1KD tx – kills HT-1080 cells with IDH1 knockdown. HT-1080 IDH1 knockdown viability, ATP luminescence, 48 h. Potency, µM (doses to about 46.1 µM), inactives show at the top dose activity, negative = toxicity, actives largely listed as cytotoxic. AID 686971. 2% of 360,000 active;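 also: 0% = DMSO wells and -100% = cell-free medium wells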
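Viability of IDH1-knockdown HT-1080 fibrosarcoma cells was assessed by CellTiter-Glo after 48 h at 37 °C with titrated compound; concentration-effect curves were classified by fit quality and response size.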
HepG2 viability – counter-screen for TGF-b inhibitors: cytotoxicity in HepG2 cells | 0.76% of 410,000 active | HepG2 CAGA-GFP viability, ATP luminescence, 18 h | Potency, µM (series often up to 46.1 µM), without a hit: at the top dose activity change, negative = cytotoxicity, hits mostly cytotoxic | AID 588856
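CellTiter-Glo luminescence gave cytotoxicity after 18 hours at 37 degrees C. The cells were HepG2 CAGA-GFP in 1% FBS DMEM, stimulated with 500 pg/mL TGF-beta after compound addition. %Activity was normalised to no-cell wells (complete cell-killing) and DMSO (no toxicity), and curves were fitted and classified.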
S2 tox – reduces viability in counter-screen for ATXN expression inhibitors; 0.49% of 400,000 active; Potency, µM (titrated, usually from 56.7 µM), actives largely listed as cytotoxic; S2 cells (HEK-293 line with an ATXN2-luciferase reporter) viability, CellTiter-Fluor protease fluorescence, 24 h; also: nearly all actives have a fitted effect of over 40% in size
ATXN2 expr inh – ATXN2 expression inhibition; 0.72% of 360,000 active; Potency, µM (series often up to 57 µM), without a hit: at the top dose activity change, negative = inhibition, most hits filed as inhibitors; HEK-293 ATXN2-luciferase reporter, luminescence, 24 h; also: % is scaled to controls: 0 for no effect and ±100 for the full control effect; nearly all actives have a fitted effect of over 55% in size
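qHTS (up to 57 uM final) was run with 24 h compound exposure of reporter cells at 37 °C. Each well was multiplexed: SteadyGlo luminescence measured ATXN2-luciferase expression after a fluorogenic Gly-Phe-AFC viability readout (25 uM final).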
* = called active by the depositor; i = inactive; ? = inconclusive; nt = not tested or not shown; ! = not confirmed by another sample; [ ] = dose if it differs, or a comment. In the library only some 3.8% were active in any assay of this set; here they are far more common. Calls follow the shape of the dose curve; as a rule, active = well fitted curve in the direction sought with a large enough effect; inconclusive = small, poorly fitted or top-dose-only effect, or another doubt; inactive = no such curve, though single readings can be large; an effect the other way counts as inactive or inconclusive. Potency is read from the fitted curve at half-maximal effect.

SMILES	TGFb inhibitor	HT1080-NT tox	HT1080 IDH1KD tx	HepG2 viability	S2 tox	ATXN2 expr inh
CC(C)CC[n+]1ccccc1/C=C/c1ccc(N(C)C)cc1	32.8%	?	23.1µM*	-21.7%	?	?
COc1cccc2c1C(=O)c1c(O)c3c(c(O)c1C2=O)C[C@@](O)(C(=O)CO)C[C@@H]3O[C@H]1C[C@H](N)[C@H](O[C@@H]2CCCCO2)[C@H](C)O1	nt	nt	nt	nt	15.8µM*	0.398µM*
N#C[C@H]1C[C@H]2C[C@@H]2N1C(=O)[C@@H](N)C12CC3CC(CC(O)(C3)C1)C2	nt	nt	nt	nt	i	?
CCC[C@H](CN[C@@H](CNC)[C@H](C)O)NCCc1ccc(OC)cc1	-1.9%	-17.6%	-0.1%	-7.3%	i	-3.8%
Clc1ccc2c(c1)-c1ccccc1C1=NCCN12	?	?	18.4µM*	-2.5%	?	nt
Cc1cc(Nc2ccccc2C)n2nc(Cc3ccc(Cl)cc3)nc2n1	-13.7%	nt	nt	-6.8%	i	-27.5%
CCc1cccc(C)c1NC(=O)Cn1ccn(-c2cccc(OC)c2)c(=O)c1=O	-4.9%	nt	nt	1.6%	nt	nt
Nc1c(-c2nc(-c3ccccc3Cl)no2)nnn1-c1ccccc1F	-0.5%	nt	nt	0.7%	i	73.6%
COc1ccc(Cl)cc1N(CC(=O)N1CCCC1)S(=O)(=O)c1ccc(C)cc1	8.9%	10.3%	6.4%	1.5%	i	-1.3%
CCOc1ccccc1NC(=O)CSc1nc2ccccc2c2nc(CCn3cncc3C)nn12	?	nt	nt	-23.3%	28.2µM*	-1.0%
CCCCCCc1ccc(C(=O)CCN(C)C)cc1	-29.4%	nt	nt	nt	nt	nt
C#CCOCCOCCOCCNc1nc(N2CCN(C(=O)CCCCCCCCCCNC(=O)[C@H](CCCCN)n3cc(CCCC(=O)O)nn3)CC2)nc(N2CCN(C(=O)CCCCCCCCCCNC(=O)[C@H](CCCCN)n3cc(CCCC(=O)O)nn3)CC2)n1	-11.0%	3.4%	-25.2%	-2.3%	i	-30.3%
COc1cccc(NC(=O)Nc2nc(SC)ns2)c1	?	?	?	-41.9%	i	41.7%
CCNS(=O)(=O)c1ccc(CCC(=O)NC2CCCC2)cc1	-7.3%	1.8%	1.0%	0.1µM*	i	11.5%
Oc1c(Cl)cc(Cl)c2cccnc12	?	?	20.6µM*	-21.8%	?	24.3µM*!
Cc1cc(-c2ccccc2)nc2cc(C(=O)N(Cc3ccccc3)Cc3ccccc3)nn12	?	?	16.4µM*	-0.5%	?	?
O=C(CCN1C(=O)/C(=C\c2ccccc2F)SC1=S)N1CCCCC1	-2.6%	-2.7%	0.3%	4.7%	20µM*	?
CCCCNC(=NCc1cccc(C(F)(F)F)c1)Nc1ccccc1	0.0%	?	23.1µM*	-186.5%	i	?
CC(=O)O[C@H]1CC[C@H]2[C@@H]3CCc4cc(O)ccc4[C@H]3CC[C@]12C	?	18.4µM*	?	-49.7%	?	?
O=C1CCCCN1CCC(=O)N1CCOc2ccc(C(O)C3CCCCC3)cc2C1 (stereo not drawn)	nt	nt	nt	nt	i	nt
CCCCS(=O)(=O)N[C@@H](Cc1ccc(OCCCCC2CCNCC2)cc1)C(=O)O	nt	nt	nt	nt	i	2.1%
Cc1sc2ncn(CC(=O)Nc3cccc(C(F)(F)F)c3)c(=O)c2c1S(=O)(=O)N1CCN(C)CC1	-3.7%	nt	nt	-6.0%	i	-5.6%
CCn1c(-c2cccc(OC)c2)nc2cc(NC(C)=O)cc(C(=O)N3CCC[C@H]3C(=O)OC)c21	nt	nt	nt	nt	i	nt
Cc1cc(NCc2ccccn2)n2nc(C)c(-c3ccccc3)c2n1	11.2µM*	?	-13.8%	-34.8%	?	?
O=C(C1CCCN(c2ncnc3c2nc2n3CCCCC2)C1)N1CCN(c2cccc(Cl)c2)CC1 (stereo not drawn)	11.2µM*	?	?	-38.1%	14.1µM*	nt
SMILES	TGFb inhibitor	HT1080-NT tox	HT1080 IDH1KD tx	HepG2 viability	S2 tox	ATXN2 expr inh
Cc1c(Cl)cccc1-n1ncc(C(=O)NC2CCCC2)c1C1CCN(C(=O)OC(C)(C)C)CC1	-18.6%	nt	nt	-16.5%	i	2.1%
C=CCNC(=O)/C(C#N)=C/c1ccccc1Cl	-1.3%	-17.6%	3.1%	-1.6%	i	-18.6%
Oc1ccc(-c2nc3ccc4ccccc4c3c3c2CCC3)cc1O	0.0%	?	?	25.1µM*	i	-35.2%
COc1ccc(-c2cn3cccnc3n2)cc1NC(=O)COc1ccccc1	?	nt	nt	-63.4%	nt	nt
CCn1c2ccccc2c(=O)c2ccccc21	-13.0%	10.1%	-15.7%	-14.6%	nt	-8.0%[11.3 µM]
COc1cc(NC(=O)COc2ccccc2Cl)ccc1NC(=O)c1cccs1	-9.2%	-4.8%	-15.8%	-41.7%	i	6.2%
CCN(CC)CCCNC(=S)N1CCN(c2nc(-c3ccccc3)cs2)CC1	?	16.4µM*	23.1µM*	-74.2%	?	?
O=C(C[n+]1csc2ccccc21)c1ccc(O)c(O)c1	?	nt	nt	-5.9%	nt	nt
COc1ccc(-c2nc3c(c(SCC(=O)Nc4cccc(O)c4)n2)Cc2c(CO)cnc(C)c2O3)cc1	?	2.3%	0.4%	-24.4%	i	0.4%
CCC1CN(CCC(=O)N2CCN(c3ncccn3)CC2)Cc2cc(OC)ccc2O1 (stereo not drawn)	nt	nt	nt	nt	i	nt
Oc1ccc(O)c(Cc2nc3ccccc3s2)c1	?	?	16.4µM*	-10.6%	i	5.2%
Cn1nnnc1Sc1ncnc2scc(-c3ccc([N+](=O)[O-])cc3)c12	12.6µM*	nt	nt	-102.7%	15.8µM*	7.08µM*
COc1cc(C(=O)Nc2ccc(C)cc2)c2ccccc2n1	-29.8%	?	0.517µM*	-2.8%	?	-0.3%
CN(C)S(=O)(=O)c1cccc(NC(=O)COC(=O)CCSc2ccc(Cl)cc2)c1	7.7%	-0.3%	2.1%	1.9%	i	-9.0%
CCCC1=Nc2cc(C(=O)NCCCOC(C)C)ccc2Sc2ccccc21	-29.2%	11.6µM*	18.4µM*	4.6%	i	-15.5%
C[C@@H](CN1C2=NC[C@H](Cc3ccc(O)cc3)N2C[C@H]1Cc1ccc(O)cc1)NC(=O)CCC1CCCCC1	0.3%	9.6%	0.9%	0.0%	i	12.6%
CCc1cccc2sc(N3CCN(C(=O)C4CC4)CC3)nc12	-29.5%	nt	nt	-37.2%	nt	nt
CC(=O)c1sc(N/N=C2\CC3CCC2(C)C3(C)C)nc1C (stereo not drawn)	6.0%	23.1µM*	?	-23.3%	i	-22.3%
Cc1ccc(N(CC(O)Cn2c3ccccc3c3ccccc32)S(=O)(=O)c2ccc(F)cc2)cc1 (stereo not drawn)	8.91µM*	nt	nt	14.1µM*	nt	nt
Cc1cc(S(=O)(=O)ON2C(=O)c3ccccc3C2=O)ccc1F	11.0%	0.8%	0.0%	1.9%	?	nt
